# Measurements reported in PubChem BioAssay.
# Activity calls are given as the source filed them.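 How the source made its calls, unless noted: active means inhibition at or above 50% at 10 µM; inactive means inhibition below 50%.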
# Legend:
# [1] = inhibitors of TNFa-induced NFkB p65 translocation, primary screen, imaging, HUVEC, MLSMR starter and 10KST1 sets (AID 438;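 active means inhibition above 20% together with a positive visual image hit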;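 further: compound added about 3h40 before a 20 min TNFalpha stimulation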;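 on inhibition: signal is the nuclear over cytoplasmic p65 intensity ratio per well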); conditions: HUVEC TNFa-induced p65 nuclear translocation; cell count: measured here: nuclei count (cytotoxicity indicator), at 2.08 µM; inhibition: at 2 µM, stronger effect = higher value, 0% TNFa-plus-vehicle, 100% no-TNFa wells
# [2] = reduction of polyQ htt aggregates in cells – imaging, exon1htt(103Q)mCFP cells, high-content imaging, primary screen (AID 483;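 active means visual image review flags a hit and inhibition of aggregation exceeds 20%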;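 further: compound exposure lasted 3 days before fixation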;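 on nuclei count: percent of the per-plate median nuclei count of sample wells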); conditions: exon1htt(103Q)mCFP cell line, aggregate imaging, at 2 µM; inhibition of aggregation: stronger effect = higher value; nuclei count: measured here: cell count, toxicity
# [3] = endothelial E-selectin expression blockers – imaging, HUVEC, immunofluorescence, MLSMR starter and 10KST1 sets, primary screen (AID 487;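 active means visually confirmed hit in the image check and inhibition above 20%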;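 on inhibition: signal is fraction of cell area covered by stained E-selectin grains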;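 on nuclei count: 100% = median nuclei count of all wells on the same plate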); conditions: HUVEC TNFalpha-induced E-selectin immunofluorescence imaging, at 2 µM; inhibition: stronger effect = higher value; nuclei count: measured here: cell number, toxicity
# [4] = target: Voltage-gated potassium channel subunit beta-2 (Rattus norvegicus) (UniProt P62483); test: inhibitors of rat Kvbeta2 reductase activity – biochemical, NADPH fluorescence, primary screen (AID 622;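 active means fluorescence slope higher than the sample average by over 3 SD, cut at about -0.22 in these data, passing the limit was not always enough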;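 further: slope of raw intensity against log time taken from 70 to 1610 s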); conditions: recombinant KvBeta, 4-cyanobenzaldehyde reduction, at 10 µM, stronger effect = higher value
# Chain of Voltage-gated potassium channel subunit beta-2 (Rattus norvegicus) (P62483 whole entry, looked up): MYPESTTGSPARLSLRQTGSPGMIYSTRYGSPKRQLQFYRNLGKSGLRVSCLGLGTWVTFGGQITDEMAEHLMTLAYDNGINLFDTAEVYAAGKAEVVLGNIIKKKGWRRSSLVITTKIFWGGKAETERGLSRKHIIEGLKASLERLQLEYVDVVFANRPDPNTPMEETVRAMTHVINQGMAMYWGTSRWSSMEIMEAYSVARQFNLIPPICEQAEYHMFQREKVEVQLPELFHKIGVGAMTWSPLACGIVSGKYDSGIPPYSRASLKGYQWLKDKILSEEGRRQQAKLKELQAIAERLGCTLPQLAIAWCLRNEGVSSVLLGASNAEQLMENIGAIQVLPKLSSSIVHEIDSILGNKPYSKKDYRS
# [5] = target: Voltage-gated potassium channel subunit beta-2 (Rattus norvegicus) (UniProt P62483); test: enhancers of rat Kvbeta2 NADPH turnover – biochemical, NADPH fluorescence, primary screen (AID 623;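 active means NADPH fluorescence slope more negative than the mean of all samples by about 3 SD, 99.7% confidence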;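 further: fluorescence intensity change per second fitted from 20 to 320 s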); conditions: Recombinant KvBeta, NADPH fluorescence decrease slope, 10 min; at 10 µM; stronger effect = lower value
# [6] = target: Alpha-2C adrenergic receptor (Homo sapiens) (UniProt P18825); test: compounds altering alpha2C-coupled GIRK flux – cell-based, HEK293 alpha2C/GIRK1/2, thallium flux, primary screen (AID 624;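 active means fluorescence slope after compound addition differing from the mean of all screened samples at 99.7% confidence, in either direction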;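 further: slope of fluorescence ratio to pre-addition baseline per second over 15 to 24 s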); conditions: thallium flux BTC fluorescence, at 10 µM, actives lie on both sides
# Chain of Alpha-2C adrenergic receptor (Homo sapiens) (P18825 whole entry, looked up): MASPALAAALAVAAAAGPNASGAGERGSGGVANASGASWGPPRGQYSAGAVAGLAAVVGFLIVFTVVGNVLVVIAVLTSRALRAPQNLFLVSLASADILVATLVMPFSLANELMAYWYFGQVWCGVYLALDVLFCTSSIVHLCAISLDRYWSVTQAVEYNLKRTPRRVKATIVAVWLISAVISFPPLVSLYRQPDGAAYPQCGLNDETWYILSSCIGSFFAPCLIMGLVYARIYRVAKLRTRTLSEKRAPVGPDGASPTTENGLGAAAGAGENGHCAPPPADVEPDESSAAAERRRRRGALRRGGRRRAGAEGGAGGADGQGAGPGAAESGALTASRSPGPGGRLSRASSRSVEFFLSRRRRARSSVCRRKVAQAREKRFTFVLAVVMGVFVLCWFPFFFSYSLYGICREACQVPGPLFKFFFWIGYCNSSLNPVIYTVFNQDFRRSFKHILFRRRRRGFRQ
# [7] = blockers of RIG-like receptor reporter activation – cell-based, Sendai virus stimulus, luciferase, 10K MLSCN set, TLR/RLR signaling modifier project, primary screen (AID 602276); conditions: HEK293 RL24 IRF3 luciferase reporter, at 10 µM, stronger effect = higher value;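 further: firefly luciferase from ISG56 promoter only with Renilla not read in this screen; 0% = Sendai virus plus DMSO and 100% = medium plus DMSO without virus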
# [8] = TLR3 IRF3 reporter activation blockers – cell-based, poly I:C stimulus, luciferase, 10K MLSCN set, primary screen (AID 602277;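 active means inhibition of the reporter signal at or above 50%; inactive means inhibition below 50%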); conditions: HEK293-TLR3 RL24 IRF3 luciferase reporter, at 10 µM, stronger effect = higher value
Structure (SMILES),cell count [1],inhibition [1],inhibition of aggregation [2],nuclei count [2] [%],inhibition [3],nuclei count [3] [%],fluorescence slope [4],NADPH fluorescence slope [5],slope [6],inhibition [7],inhibition [8]
CCSc1nc2ccccc2n1CC(N)=O,400,2.1% (inactive),-4% (inactive),114,-62.6% (inactive),113,-0.449 (inactive),-0.000317 (inactive),0.00599 (inactive),14.3% (inactive),20.8% (inactive)
CCOC(=O)c1ccc(N(CC(=O)NC2CCCC2)C(=O)CNC(=O)c2ccco2)cc1,626,-7.8% (inactive),5.5% (inactive),79.3,-11.3% (inactive),105,-0.508 (inactive),-5.1e-05 (inactive),0.0066 (inactive),15.3% (inactive),18.5% (inactive)
CCS(=O)(=O)c1nc2ccccc2n1Cc1ccccc1Cl,689,-1.1% (inactive),-10.2% (inactive),115,-31.4% (inactive),109,-0.542 (inactive),-5.8e-06 (inactive),0.0072 (inactive),-0.827% (inactive),18.9% (inactive)
CC1=CCC2C(=O)N(c3nc(C)cc(C)n3)C(=O)C2C1 (stereo not drawn),332,4.2% (inactive),9% (inactive),85.6,-124% (inactive),105,-0.53 (inactive),-7.2e-05 (inactive),0.00507 (inactive),12.7% (inactive),21.2% (inactive)
COc1ccc(N2CCN(C(c3ccccc3)c3sc4nc(C)nn4c3O)CC2)cc1 (stereo not drawn),694,-12.9% (inactive),-0.9% (inactive),112,-21.7% (inactive),96.4,-0.452 (inactive),-4.8e-05 (inactive),0.00526 (inactive),8.1% (inactive),11.1% (inactive)
COC(=O)[C@H](C)NC(=O)Nc1cc(OC)ccc1OC,572,-15.2% (inactive),-17.4% (inactive),114,-11% (inactive),103,-0.586 (inactive),1.8e-05 (inactive),0.00542 (inactive),-3.29% (inactive),-52% (inactive)
CCC(CC)C(=O)NCCc1cc2ccc(C)cc2[nH]c1=O,643,0.5% (inactive),3% (inactive),117,-15.4% (inactive),111,-0.556 (inactive),-3.5e-05 (inactive),0.00557 (inactive),14.3% (inactive),26.1% (inactive)
COc1ccc(Cn2nnnc2C(c2cccs2)N2CCOCC2)cc1 (stereo not drawn),572,-4.8% (inactive),-10.4% (inactive),98.8,-10.4% (inactive),114,-0.419 (inactive),1.2e-06 (inactive),0.00389 (inactive),-1.07% (inactive),-0.428% (inactive)
O=C(Nc1ccc(Br)c2cccnc12)c1ccc(Cn2cc(Cl)cn2)o1,357,9.8% (inactive),10.4% (inactive),94.8,-76.7% (inactive),99.5,-0.519 (inactive),-3.6e-05 (inactive),0.00614 (inactive),-9.8% (inactive),-11% (inactive)
Cn1c(=O)[nH]c(=O)c2c1nc(NCCCn1ccnc1)n2Cc1cccc(Br)c1,663,-12.9% (inactive),8.6% (inactive),68.9,-53.6% (inactive),112,-0.403 (inactive),-2.8e-05 (inactive),0.006 (inactive),16.8% (inactive),26.1% (inactive)
Cc1ccc(NC(=O)C2CCCN(S(=O)(=O)c3cnc[nH]3)C2)cc1F (stereo not drawn),521,0.9% (inactive),7.3% (inactive),99.9,-108% (inactive),126,-0.521 (inactive),-4.2e-05 (inactive),0.00688 (inactive),22.4% (inactive),21.8% (inactive)
Cc1ccccc1Cn1ccc(NC(=O)c2onc(C)c2Cl)n1,654,-1.6% (inactive),28.9% (inactive),118,-52.1% (inactive),106,-0.425 (inactive),-4.5e-05 (inactive),0.00472 (inactive),-15.7% (inactive),-37% (inactive)
CCOc1ccccc1NC(=O)CSc1nnc(Cc2cccn2C)n1-c1ccc(F)cc1,529,-2.9% (inactive),-9.7% (inactive),93.1,-55.6% (inactive),109,-0.577 (inactive),-3.6e-05 (inactive),0.00579 (inactive),12.1% (inactive),31.3% (inactive)
CCn1c(=O)c(C(=O)Nc2cccnc2)c(O)c2ccccc21,362,4.1% (inactive),7% (inactive),105,-39.9% (inactive),107,-0.465 (inactive),-4.5e-05 (inactive),0.00569 (inactive),-1.35% (inactive),-9.19% (inactive)
CCCc1c(O)nc(SCC(=O)NCCc2ccc(OC)c(OC)c2)[nH]c1=O,581,-10.8% (inactive),5.3% (inactive),73.8,38.4% (inactive),82.7,-0.486 (inactive),-3.3e-05 (inactive),0.00432 (inactive),13.2% (inactive),13.9% (inactive)
CCN(CC)C(=O)C1=C(C)Nc2nnnn2C1c1cccnc1 (stereo not drawn),346,9.3% (inactive),11.2% (inactive),102,-55.9% (inactive),109,-0.567 (inactive),1.1e-05 (inactive),0.0059 (inactive),11.8% (inactive),16.8% (inactive)
CCOC(=O)C1=C(C)OC(N)=C(C#N)C1c1ccoc1 (stereo not drawn),558,-4.8% (inactive),-7.5% (inactive),81.3,24.7% (inactive),78.9,-0.428 (inactive),-6.9e-05 (inactive),0.00431 (inactive),9.81% (inactive),33% (inactive)
O=C(CN(Cc1ccc2c(c1)OCO2)C(=O)CNS(=O)(=O)c1ccccc1)NCc1ccco1,869,9% (inactive),-9.2% (inactive),108,-3.6% (inactive),98.7,-0.356 (inactive),8e-07 (inactive),0.00553 (inactive),15.7% (inactive),36.2% (inactive)
O=C(Nc1ccc(Cl)c(C(F)(F)F)c1)N1CCCC(O)C1 (stereo not drawn),356,4.5% (inactive),-4.8% (inactive),106,-50.8% (inactive),107,-0.453 (inactive),2.2e-05 (inactive),0.00599 (inactive),1.7% (inactive),-22.3% (inactive)
COc1cc(C(=O)N2CCC(NC(=O)C(Cc3ccc(C)cc3)NC(C)=O)CC2)cc(OC)c1OC (stereo not drawn),666,-6.1% (inactive),22.1% (inactive),56.4,5.2% (inactive),127,-0.478 (inactive),-4.4e-05 (inactive),0.00562 (inactive),1.73% (inactive),24.4% (inactive)
CCOC(=O)c1cccc(NC(=O)c2ccco2)c1,690,2.9% (inactive),-3.3% (inactive),100,38.8% (inactive),97,-0.387 (inactive),-6e-05 (inactive),0.00541 (inactive),-16.7% (inactive),-83.6% (inactive)
CC(C)CCNc1cc(=O)n(C)c(=O)n1C,686,-3.9% (inactive),-15.5% (inactive),108,28.9% (inactive),88,-0.459 (inactive),5e-05 (inactive),0.00778 (inactive),0.49% (inactive),8.23% (inactive)
CN(C)CCNC(=O)c1ccc(COCC(F)(F)F)cc1,500,-2.2% (inactive),-17.1% (inactive),112,-22.6% (inactive),99,-0.408 (inactive),-3.8e-05 (inactive),0.00605 (inactive),14.2% (inactive),9.51% (inactive)
CCOc1ccccc1CN(Cc1ccco1)S(=O)(=O)c1ccc(-n2cnnn2)c(OC)c1,439,5.7% (inactive),13.2% (inactive),99.8,4.1% (inactive),113,-0.519 (inactive),-1.2e-05 (inactive),0.00748 (inactive),-53.6% (inactive),63.3% (active)
Cc1c(NC(=O)CCc2ccc(S(=O)(=O)N3CCOCC3)cc2)c(=O)n(-c2ccccc2)n1C,575,4.1% (inactive),-26.2% (inactive),119,-86.1% (inactive),112,-0.527 (inactive),-1.9e-05 (inactive),0.00736 (inactive),-8.63% (inactive),5.48% (inactive)
CC(NC(=O)Cc1cccs1)c1ccc2c(c1)OCO2 (stereo not drawn),333,5.1% (inactive),-3.8% (inactive),104,-9.2% (inactive),109,-0.609 (inactive),-2.4e-05 (inactive),0.00364 (inactive),14.9% (inactive),4.01% (inactive)
CCN(CC)CCNC(=O)c1ccc(N2CCCCC2)c(NS(=O)(=O)c2ccc(C)cc2)c1,370,6.9% (inactive),1.6% (inactive),97.8,-16% (inactive),122,-0.557 (inactive),-3.5e-05 (inactive),0.00347 (inactive),13.5% (inactive),13.1% (inactive)
Cn1cc(CN2CCc3ccccc3C2)c2ccccc21,361,-12.1% (inactive),-6.2% (inactive),146,-62.7% (inactive),110,-0.408 (inactive),-0.000148 (inactive),0.00535 (inactive),20.8% (inactive),37.6% (inactive)
